# Screening data: PubChem, several laboratories
# Hits are enriched below; roughly 4.8% of the tested compounds scored in any of these assays.
# DAX1 inh-1 – DAX1 (NR0B1) inhibitors on StAR promoter, primary screen, cell-based, luminescence, SF-1 (NR5A1), full-length DAX-1; HEK293T StAR-luciferase reporter, SF-1/DAX-1 repression relief; inhibition, % at 6.8 µM; 370,000 tested, 1.1% active;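 active = inhibition above the mean over all tested compounds plus 3 SD, cut at about 3.6% in these data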;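 also: 0% = DAX-1 cells with DMSO and 100% = cells lacking DAX-1 with DMSO; higher inhibition means more luminescence from relief of DAX-1 repression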
# DAX1 inh-2 – DAX1 (NR0B1) inhibitors, primary screen, cell-based, HEK293, Gal4-DAX1, luciferase luminescence | Nuclear receptor subfamily 0 group B member 1 (Homo sapiens), P51843 | HEK293 Gal4-DAX1 luciferase reporter | inhibition, % at 6.75 µM | 340,000 tested, 0.99% active;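 active = inhibition above the mean over all tested compounds plus 3 SD, cut at about 4.2% in these data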;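 also: 0% = DAX1-transfected cells with DMSO and 100% = empty-vector control cells with DMSO; inhibition shows as a rise in luminescence from relieved DAX1 repression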
# Target sequence (P51843 207-470 limits assumed): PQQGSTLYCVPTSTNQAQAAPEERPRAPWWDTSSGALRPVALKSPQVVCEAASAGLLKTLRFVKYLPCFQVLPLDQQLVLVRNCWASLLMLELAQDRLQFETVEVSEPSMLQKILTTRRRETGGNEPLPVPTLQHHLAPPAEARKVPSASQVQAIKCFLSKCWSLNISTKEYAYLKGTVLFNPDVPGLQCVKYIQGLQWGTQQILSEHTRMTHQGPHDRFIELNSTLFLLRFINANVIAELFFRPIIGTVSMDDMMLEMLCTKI
# ssDAF12 agonist – S. stercoralis DAF-12 nuclear receptor activators, primary screen, cell-based, luminescence, HEK293, GRIP1 co-expression, lit1-tk-luc | activation, % at 6.8 µM | 370,000 tested, 1% active | Nuclear hormone receptor DAF-12 (Strongyloides stercoralis) | HEK293 ssDAF-12/GRIP1 lit1-tk-luc reporter; % of 3 µM dafachronic acid response;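 active = activation above the mean over all tested compounds plus 3 SD, cut at about 0.9% in these data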;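 also: 0% = DMSO-only wells and 100% = 3 µM delta7-dafachronic acid wells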
# hgDAF12 agonist – H. glycines DAF-12 receptor agonists, primary screen, cell-based, luminescence, HEK293, GAL4 fusion, UAS-luciferase | HEK293 GAL4-hgDAF12 UAS-luciferase reporter, agonist luminescence; normalized to butyrate control | activation, % at 6.8 µM | 370,000 tested, 1.8% active;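 active = activation above a cutoff set at the mean of all screened compounds plus 3 SD, cut at about 10% in these data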;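 also: 0% = DMSO wells and 100% = sodium butyrate wells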
# hcDAF-12 act – H. contortus DAF-12 nuclear receptor activators, primary screen, cell-based, luminescence, HEK293, lit1-tk-luc reporter. HEK293 hcDAF-12 lit1-tk-luc reporter; 0% DMSO, 100% Δ7-dafachronic acid. activation, % at 6.8 µM. 370,000 tested, 1.4% active;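 active = activation above the mean of all tested compounds plus 3 SD, cut at about 5.5% in these data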;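 also: 100% = response to 3 µM Δ7-dafachronic acid high control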
# Rev-erbA mod – modulators of Rev-erb alpha DNA binding, primary screen, biochemical, FITC-DNA, fluorescence polarization, uHTS. Nuclear receptor subfamily 1 group D member 1 (Homo sapiens), P20393. Rev-erbα–FITC-DNA binding, 90 min. activity, % at 10 µM. 370,000 tested, 0.79% active. AID 1259318, 2017;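 active = activity above about 14%, limit read from the data; passing the limit was not always enough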;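 also: 0% = DMSO wells with 35 nM protein and 100% = DMSO wells with 750 nM protein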
# The depositor's hits bear a star; . = no result shown.
SMILES,DAX1 inh-1,DAX1 inh-2,ssDAF12 agonist,hgDAF12 agonist,hcDAF-12 act,Rev-erbA mod
Cc1cccc(NC(=O)C(=O)NCC2CCCO2)c1 (stereo unspecified),3.8*,0,-1,13*,3,-4
CC1=Nc2cc([N+](=O)[O-])ccc2NC(C)(C)C1,0,4.8*,-2,12*,2,7
COc1ccc(C2c3[nH]c4ccccc4c3CCN2C(=O)c2cn3ccccc3n2)c(F)c1 (stereo unspecified),0,0,1.5*,1,4,1
COc1ccc(Cn2c(O)c(C=Nc3ccc(OC)cc3)c3ccccc3c2=O)cc1,0,0,-2,-2,-2,3
CCc1cc2c(nc1CC)CCCN2S(=O)(=O)c1ccc(C(F)(F)F)cc1,-1,.,-2,-1,-2,-1
CN(C)[C@H]1CCN(c2cccc3c2S(=O)(=O)N2CC[C@@H](C2)O3)C1,-1,.,-1,1,-4,-8
CC(C)c1ccc(NC(=O)NN2CCOCC2)cc1,4.3*,5.0*,1.5*,13*,3,-4
CC(=O)N1CCc2cc(S(=O)(=O)NCCC(=O)NCc3ccc(Cl)cc3)ccc21,-2,.,-2,0,-1,6
Cc1nn(-c2ccccc2)c(N)c1N=Nc1cccnc1,1,1,-1,12*,4,1
O=c1[nH]c(CSc2nc(-c3ccccc3)cs2)nc2ccccc12,0,-1,-1,-2,-4,1
Cc1ccc(-n2c(SCC(=O)Nc3ccc(S(=O)(=O)Nc4nccs4)cc3)nnc2-c2cccs2)cc1,1,.,-1,-2,0,-2
COC(=O)C1=C(C)N(Cc2cccc(C(F)(F)F)c2)C(=NCC2CC2)NC1c1ccccc1C(F)(F)F (stereo unspecified),-1,.,-1,-2,1,3
Nn1c(SCc2cccc(F)c2)nnc1-c1cccnc1,0,5.7*,1.1*,2,-1,-19
C=CCn1c(SCC(=O)Nc2ccccc2OC)nc2c([nH]c3ccccc32)c1=O,-1,0,0,4,5.9*,-3
C=CCNC(=O)c1ccsc1N,4.2*,.,-1,2,1,11
OC1c2cc(Cl)ccc2-c2c(Cl)cc(Cl)cc21 (stereo unspecified),-2,5.4*,0,2,4,2
Clc1cccc(Cc2c(C3CCCCC3)nc3c4ccccc4ccn23)c1,3.8*,.,1,7,6.3*,1
CC(C)c1ccc(NC(=O)N(CCc2nc3ccccc3[nH]2)C2CCCC2)cc1,0,1,0.9*,0,3,5
c1ccc(C[n+]2c(-c3ccccc3)csc2Nc2ccccc2)cc1,2,3,0,8,3,5
O=C1CC(=O)N(c2cccc(F)c2)N1,0,6.0*,0,1,-1,-2
Cn1c2ccccc2c(=O)c2ccc(NCCc3cccs3)cc21,4.1*,1,0,6,4,-29
COc1ccc2nc(Cl)c(/C=N/Nc3ccccn3)cc2c1,4.1*,1,-1,10,2,0
CC(OC(=O)c1cccnc1Cl)C(=O)Nc1ccc(S(N)(=O)=O)cc1 (stereo unspecified),0,6.2*,-2,1,-1,-1
COc1cc(OC)cc(C(=O)Nc2cccc3c2CCCC3)c1,0,-1,-2,3,-2,-1
Cc1csc(NC(=O)c2cc(C)nc3ccccc23)n1,0,0,-1,2,1,-5
SMILES,DAX1 inh-1,DAX1 inh-2,ssDAF12 agonist,hgDAF12 agonist,hcDAF-12 act,Rev-erbA mod
COc1cc(OC)cc(-c2csc(N3CCC(C(N)=O)CC3)n2)c1,.,.,-2,4,-1,2
Cc1ccc(/C=N/Nc2ccccn2)s1,0,1,0,11*,1,5
CCCCCCCCCCCCCCCC(=O)OC(C)C,.,.,.,.,.,-1
Nc1[nH]c(C(=O)c2ccccc2)c(-c2ccc(F)cc2)c1C(=O)c1c[nH]c2ccccc12,0,.,0,3,4,5
COC(=O)C1=C(C)N(C)C(=NCC2CC2)NC1c1cccc(C(F)(F)F)c1 (stereo unspecified),1,.,-1,-2,0,-1
CCOC(=O)c1c(C)[nH]c(C(=O)OCc2ccc(C)cc2)c1C,4.2*,0,0,4,1,-4
CNC(C)[C@@H]1CC[C@@H](N)[C@@H](O[C@@H]2[C@H](O)[C@@H](O[C@@H]3OC[C@](C)(O)[C@H](NC)[C@H]3O)[C@H](N)C[C@@H]2N)O1 (stereo partly specified),.,.,.,.,.,-2
O=C(Nc1nnc(C(F)(F)F)s1)c1ccc(Br)s1,1,0,-2,3,-1,2
COc1cccc(NC(=O)c2cc(C(=O)Nc3cccc(OC)c3)n(C)n2)c1,-1,-2,-1,-1,-2,1
CCOc1ccccc1N(C(=O)Nc1cccc(Cl)c1)C1=NC(C)CS1 (stereo unspecified),-1,4.5*,-2,1,-3,8
CCn1c2ccccc2c2cc(NC(=O)COC(=O)c3cccc(F)c3F)ccc21,1,.,-2,-2,1,16
CCn1cc(Br)c(C(=O)Nc2ccc(Cl)cc2Cl)n1,0,0,1.0*,1,1,-3
CC(C)(C)SCCNC(=O)/C=C/c1ccc(F)cc1,1,2,1.4*,8,2,3
Cc1cc(C)n(C(=O)Cn2nc(C)c(Cl)c2C)n1,0,4.5*,-2,-2,0,-1
Cc1cccc(NC(=O)c2cnc3scc(C)n3c2=O)c1,2,2,-1,6,5,12
CCCOc1ccc(C(=O)Nc2cccnc2)cc1,0,0,-1,0,-1,4
Cc1cc(C(=O)Nc2ccc(Br)cc2F)n(-c2ccccc2)n1,-1,0,-1,2,0,-3
CCc1ccc(NC(=O)c2cc(CC(C)C)on2)cc1,1,5.1*,0,8,2,-1
Cn1cc(CN2CCCC(CO)(Cc3ccccc3)C2)c2ccccc21 (stereo unspecified),0,4.9*,-1,1,-2,0
CCOC(=O)[C@@]12CN(C(=O)OC(C)(C)C)CC=C1N(Cc1ccc(OC)cc1)C(=O)[C@H]2CC(=O)NCCCCc1ccccc1,0,.,-2,-1,-3,0
